Records with an inconclusive call do not appear. Activity calls are given as the source filed them. Calls come from the whole dose curve; as a rule, active = well fitted curve in the direction sought with a large enough effect; inconclusive = small, poorly fitted or top-dose-only effect, or another doubt; inactive = no such curve, though single readings can be large; an effect the other way counts as inactive or inconclusive.
Assays:
[1] = biological target: Glutathione peroxidase 1 (Homo sapiens) (UniProt P07203); test: Primary qHTS Assay for Inhibitors of Recombinant Selenoprotein Glutathione Peroxidase 1 (GPX1) (AID 1845191); note: nearly all actives have a fitted effect of over 65% in size; for activity, negative = inhibition: % is set by controls: 0 for no effect and ±100 for the full control effect
Summary of the method: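 NADPH consumption tracked by fluorescence at 340/450 nm between t=0 and t=15 min, room temperature. Final mix: 10 nM GPX1, 100 nM glutathione reductase, 1 mM GSH, 0.5 mM NADPH, 0.5 mM cumene hydroperoxide, 0.01% BSA; 30 min compound–enzyme preincubation.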

[2] = biological target: Phospholipid hydroperoxide glutathione peroxidase GPX4 (Homo sapiens) (UniProt P36969); test: Primary qHTS Assay for Inhibitors of Recombinant Selenoprotein Glutathione Peroxidase 4 (GPX4) (AID 1845192); note: nearly all actives have a fitted effect of over 65% in size; for activity change, negative = inhibition: series mostly up to about 50 µM; % is set by controls: 0 for no effect and ±100 for the full control effect
Summary of the method: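 NADPH consumption followed by fluorescence at 340/450 nm, t=0 and after 15 min at room temperature. Reaction started with cumene hydroperoxide (0.5 mM final) after 30 min compound–GPX4 preincubation; final 200 nM GPX4, 100 nM GR, 1 mM GSH, 0.5 mM NADPH.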

[3] = biological target: Luciferin 4-monooxygenase (Photinus pyralis) (UniProt P08659); test: Primary firefly luciferase (FLuc) qHTS assay for identification of artifact compounds. (AID 1845220); note: nearly all actives have a fitted effect of over 60% in size;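 for activity change, negative = inhibition: series mostly up to about 54 µM; plate controls were DMSO vehicle for no effect and no enzyme for full effect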
Summary of the method: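 FLuc 10 nM; luciferin 10 uM; ATP 10 uM; Tris-acetate pH 7.6, Mg-acetate 10 mM; 15 min RT preincubation; 5 min reaction; luminescence.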

[4] = Primary fluorescence-based thiol-reactive (MSTI) qHTS assay for identification of artifact compounds. (AID 1845221);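 note: series mostly up to about 54 µM; thiol-reactive compounds lower the probe fluorescence signal; nearly all actives have a fitted effect of over 65% in size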
Summary of the method: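 qHTS titration of compound; 4 uM MSTI, PBS pH 7.4, 2% DMSO; 1 h RT, dark; fluorescence 525/598 nm; normalized to Acetyl-MSTI and MSTI; 4-parameter Hill fit.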

[5] = system: Nanoluciferase (engineered Oplophorus gracilirostris luciferase); test: Primary Nanoluciferase (NLuc) qHTS assay for identification of artifact compounds. (AID 1845222);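 note: NLuc secreted into diluted conditioned medium of S16 cells; series mostly up to about 54 µM; 0% = DMSO and -100% = no enzyme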
Summary of the method: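 NLuc from S16 cell medium (1:55) plus test compounds, 15 min, room temperature. Luminescence after Nano-Glo (1:100) addition, 5 min.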

[6] = Primary redox qHTS assay for identification of artifact compounds. (AID 1845223);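 note: 0% = DMSO and 100% = reference compound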
Summary of the method: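 Redox-cycling detection via DTT (250 uM final) oxidation coupled to Amplex Red (25 uM)/HRP (250 mU/mL) in HBSS. 15 min preincubation plus 30 min after DTT, room temperature. Ex/Em 525/598 nm; 4-parameter Hill fit against DMSO and 10 uM DA3003.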

Phospholipid hydroperoxide glutathione peroxidase GPX4 (Homo sapiens), sequence (P36969 whole entry, looked up): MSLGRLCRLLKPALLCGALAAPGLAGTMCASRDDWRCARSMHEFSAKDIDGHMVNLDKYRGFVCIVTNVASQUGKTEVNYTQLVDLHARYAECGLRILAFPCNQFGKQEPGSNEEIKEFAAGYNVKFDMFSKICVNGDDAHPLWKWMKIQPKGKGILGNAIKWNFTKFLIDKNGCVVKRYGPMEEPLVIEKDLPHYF
Glutathione peroxidase 1 (Homo sapiens), sequence (P07203 whole entry, looked up): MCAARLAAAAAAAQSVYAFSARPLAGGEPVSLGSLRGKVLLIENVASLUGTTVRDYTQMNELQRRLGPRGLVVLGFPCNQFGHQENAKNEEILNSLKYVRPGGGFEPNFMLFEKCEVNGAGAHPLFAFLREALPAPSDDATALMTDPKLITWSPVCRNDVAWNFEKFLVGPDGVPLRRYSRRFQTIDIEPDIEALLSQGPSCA

Cc1nc(Nc2ccc(F)cc2)nc(N2CCc3ccccc3C2C)c1C (centres undefined)
inactive: Potency [1] | Potency [2] | Potency [3] | Potency [4] | Potency [5] | Potency [6]

C/C=C(/C)C(=O)OC1CC(C)(C)CC2C3=CCC4C5(C)CCC(O[C@@H]6O[C@H](C(=O)O)[C@@H](O)[C@H](O)[C@H]6O[C@@H]6O[C@H](CO)[C@H](O)[C@H](O[C@@H]7OC[C@H](O)[C@H](O)[C@H]7O[C@@H]7O[C@H](CO)[C@@H](O)[C@H](O)[C@H]7O)[C@H]6O)C(C)(C)C5CCC4(C)C3(C)C(O)C(O)C12CO (some centres undefined)
inactive: activity, negative = inhibition [1] -3.11% [at 9.52 µM] | activity change, negative = inhibition [2] -1.81% [at 9.73 µM] | activity change, negative = inhibition [3] 1.87% [at 11.6 µM] | activity change, negative = thiol reactive [4] 199% [at 11.5 µM] | activity, negative = inhibition [5] 4.03% [at 11.6 µM] | redox activity (% of DA3003) [6] 15.7% [at 11.5 µM]

Cn1cc(-c2cnn3c(N)c(Br)c([C@@H]4CCCNC4)nc23)cn1
inactive: Potency [1] | Potency [2] | Potency [3] | Potency [4] | Potency [5] | Potency [6]

N#CC(CCCN1CCN(/N=C/c2cccnc2)CC1)(c1ccccc1)c1ccccc1
inactive: Potency [1] | Potency [2] | Potency [3] | Potency [4] | Potency [5] | Potency [6]

O=C(NCc1nc2ccccc2c(=O)n1-c1ccc(F)cc1)Nc1ccc(Cl)c(C(F)(F)F)c1
inactive: Potency [1] | Potency [2] | Potency [3] | Potency [4] | Potency [5] | Potency [6]

CC(C)n1cnc2c(-c3cnc(N)nc3)nc(N3CCOCC3)nc21
inactive: Potency [1] | Potency [2] | Potency [3] | Potency [4] | Potency [5] | Potency [6]

C/C(=C\CCC(C)C1=CCC2(C)OC3=C(CC12)C(=O)C(O)CC3)CO (centres undefined)
inactive: Potency [1] | Potency [2] | Potency [3] | Potency [4] | Potency [5] | Potency [6]

C=C1C(=O)O[C@@H]2C[C@@]3(C)CCCC(=C)[C@]3(O)C[C@H]12
inactive: Potency [1] | Potency [2] | Potency [3] | Potency [4] | Potency [5] | Potency [6]

O=C(NCCCc1ccccc1)C1CCC(CNS(=O)(=O)c2cccc3nsnc23)CC1 (centres undefined)
inactive: Potency [1] | Potency [2] | Potency [3] | Potency [4] | Potency [5] | Potency [6]

CCC(C)C(=O)OC12C(OC(C)=O)C(C)C3(O)C(C=C(CO)CC4(O)C(=O)C(C)=CC43)C1C2(C)C (centres undefined)
inactive: Potency [1] | Potency [2] | Potency [3] | Potency [4] | Potency [5] | Potency [6]

CCOC(=O)c1ccc(OCCC2CCN(c3ccc(C)nn3)CC2)cc1
inactive: Potency [1] | Potency [2] | Potency [3] | Potency [4] | Potency [5] | Potency [6]

Cc1cc(-c2nc(-c3ccc(OC(F)(F)F)cc3)no2)nn1Cc1ccnc(N2CCN(C3CC3)CC2)c1
inactive: Potency [1] | Potency [2] | Potency [3] | Potency [4] | Potency [5] | Potency [6]

CC(=O)O[C@H]1C[C@@](O)(C(C)C)[C@@H]2[C@@H](OC(=O)c3ccc(O)cc3)CC(C)=CC[C@@]12C
inactive: Potency [1] | Potency [2] | Potency [3] | Potency [4] | Potency [5] | Potency [6]

CC(C)(N)c1ncc(-c2ccc(OC(F)(F)F)cc2)[nH]1
inactive: Potency [1] | Potency [2] | Potency [3] | Potency [4] | Potency [5] | Potency [6]

CC1CCCC(O)CCC/C=C/c2cc(OS(=O)(=O)O)cc(O)c2C(=O)O1 (centres undefined)
inactive: Potency [1] | Potency [2] | Potency [3] | Potency [4] | Potency [5] | Potency [6]

CCOc1cc(C(C)(C)C)ccc1C1=NC(C)(c2ccc(Cl)cc2)C(C)(c2ccc(Cl)cc2)N1C(=O)N1CCN(CCCS(C)(=O)=O)CC1 (centres undefined)
inactive: Potency [1] | Potency [2] | Potency [3] | Potency [4] | Potency [5] | Potency [6]

C=C1C(=O)O[C@@H]2C(OC(=O)/C(C)=C\C)/C(C)=C\C(=O)/C=C(\C)C[C@H](O)[C@@H]12 (some centres undefined)
inactive: Potency [1] | Potency [2] | Potency [3] | Potency [4] | Potency [5] | Potency [6]

C=C1C(=O)O[C@H]2/C=C(/C)[C@@H](OC(C)=O)C/C=C(\C)C[C@@H](OC(=O)/C(=C/C)COC(=O)/C(=C/C)CO)[C@@H]12
inactive: Potency [1] | Potency [2] | Potency [3] | Potency [4] | Potency [5] | Potency [6]

CCS(=O)c1nc(-c2cccc(OCc3ccccc3)c2)cc(C(F)(F)F)n1 (centres undefined)
inactive: Potency [1] | Potency [2] | Potency [3] | Potency [4] | Potency [5] | Potency [6]

C=C[C@H](/C=C\c1ccc(O)cc1)c1ccc(O)cc1
inactive: Potency [1] | Potency [2] | Potency [3] | Potency [4] | Potency [5] | Potency [6]

O=C(OC1CN2CCC1CC2)N1CCc2ccccc2C1c1ccccc1 (centres undefined)
inactive: Potency [1] | Potency [2] | Potency [3] | Potency [4] | Potency [5] | Potency [6]

CNc1nc(NCc2ccc(NS(C)(=O)=O)cc2Cl)cc(-c2ccccn2)n1
inactive: Potency [1] | Potency [2] | Potency [3] | Potency [4] | Potency [5] | Potency [6]

C[C@@H](NC(=O)c1ccc(C#Cc2cccc(F)c2)cn1)C(C)(C)O
inactive: Potency [1] | Potency [2] | Potency [3] | Potency [4] | Potency [5] | Potency [6]

CC(=O)c1ccc2c(c1)[C@H](NC(=O)c1ccc(F)c(Cl)c1)[C@H](O)C(C)(C)O2
inactive: Potency [1] | Potency [2] | Potency [3] | Potency [4] | Potency [5] | Potency [6]

— PubChem BioAssay (NCATS)
